Reference: article PMC7819943, “Rice protein-binding microarrays: a tool to detect cis-acting elements near promoter regions in rice”
In all, about 35,000 sequences were measured (“fluorescence intensity (a.u.)”: median about 10,000, highest 2% from about 52,000 on). This excerpt belongs to a sample that is enriched for the highest values.

These sequences were tested against T1, OsWOX13 (Oryza sativa, UniProt Q5QMM3 1-267) (assay: protein-binding microarray (RPBM); PBS, 2% BSA, 51.3 ng/ul salmon testes DNA, 50 uM zinc acetate, 200 nM TF, 25 C, 1 h; high values mean tight binding). Settings: protein: recombinant; tags: N-terminal polyhistidine and DsRed monomer fusion (pET32a); label: CyDye5-dUTP incorporated in the synthesized complementary strand; 3' TTTTT single-stranded linker to array surface; dsDNA, one strand shown.
T1 sequence: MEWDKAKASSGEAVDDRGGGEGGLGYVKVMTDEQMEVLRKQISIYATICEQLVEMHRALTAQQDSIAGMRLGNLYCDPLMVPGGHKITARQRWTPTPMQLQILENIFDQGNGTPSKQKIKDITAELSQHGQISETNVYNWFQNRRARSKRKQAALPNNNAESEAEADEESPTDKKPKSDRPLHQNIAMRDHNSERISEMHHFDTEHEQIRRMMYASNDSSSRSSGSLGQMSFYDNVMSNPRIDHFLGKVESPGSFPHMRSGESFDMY
Procedure, shortened: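 Per-feature fluorescence intensity (arbitrary units), read on an Axon 4000B scanner, is the binding signal. Transcription factors carrying an N-terminal polyhistidine tag and DsRed fusion were expressed in E. coli BL21-CodonPlus and purified on Ni–NTA. A custom Agilent array, made double-stranded by primer extension with Cy5-dUTP and blocked with 2% BSA, was incubated with 200 nM protein in PBS, 2% BSA, salmon testes DNA and 50 µM zinc acetate at 25 °C for 1 h and then washed.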

Sequence | binding signal
CTAGACATATATATTTATCTAGATTCATTAACATCCATATCGGAGTCACCTAGTGCAG | 5320 fluorescence intensity (a.u.)
TTTGGTTGGATTGGATTGGATTGGATTGGCTGCTTCCCTGCGGAGTCACCTAGTGCAG | 25000 fluorescence intensity (a.u.)
CCGGGGATTGATTTGCCGAGTGTATTATTGATCGTATGATCGGAGTCACCTAGTGCAG | 53500 fluorescence intensity (a.u.)
TAAAACTTATTTCTTGATAGATCAATCCCAGATTACAATGCGGAGTCACCTAGTGCAG | 8210 fluorescence intensity (a.u.)
CAGAATGACAACATTGACTGATTGACACTAGAAATACATACGGAGTCACCTAGTGCAG | 39000 fluorescence intensity (a.u.)
CACTGCAAATTAGATCTATATATAGTGAAACATTGTGAGACGGAGTCACCTAGTGCAG | 6780 fluorescence intensity (a.u.)
CTGCACAGTTAATTAAAGGAAAACTGGCGAAAACCCGGCACGGAGTCACCTAGTGCAG | 8360 fluorescence intensity (a.u.)
AAATTAATTAATACAATATATTCCTGCATGCCCTGTATAACGGAGTCACCTAGTGCAG | 23800 fluorescence intensity (a.u.)
TTTTATATTTTAATTAATTACATAATGTAAATATTTCTCACGGAGTCACCTAGTGCAG | 17100 fluorescence intensity (a.u.)
GGACAGATTAACTATCACTTAATTTCAGGTTTCCATGTATCGGAGTCACCTAGTGCAG | 22700 fluorescence intensity (a.u.)
GCAGATTAGTCGTTAGTGGTGACAGAAACGGCAAAAGTGGCGGAGTCACCTAGTGCAG | 6220 fluorescence intensity (a.u.)
CACTTCTGTACTTGGCGTGATTGGGCCGCGGACCGGTAGACGGAGTCACCTAGTGCAG | 3750 fluorescence intensity (a.u.)
AAATTAAATAACATGTGATTATGGCATACTGTAAGTAGTACGGAGTCACCTAGTGCAG | 12000 fluorescence intensity (a.u.)
AATTTCTTGTTCAATCATTTCATATATATATACATGTAGGCGGAGTCACCTAGTGCAG | 6120 fluorescence intensity (a.u.)
GAACTAATCACAAATTTCCACCATACAATGCCGCTGTACTCGGAGTCACCTAGTGCAG | 13300 fluorescence intensity (a.u.)
TGTTAACCAGATTTATTATATTTGAAAATGTCACCTCCAACGGAGTCACCTAGTGCAG | 8160 fluorescence intensity (a.u.)
GTCCAGGCTTAATTCAATCATTATATGTACATATCTTTGTCGGAGTCACCTAGTGCAG | 6860 fluorescence intensity (a.u.)
TCGATCTCCATTAATTATCCAACGACGACACGACGACGCACGGAGTCACCTAGTGCAG | 5720 fluorescence intensity (a.u.)
ATTGCTGATTGTCTGTTCTTTTACTTGACATAACCTGAATCGGAGTCACCTAGTGCAG | 30100 fluorescence intensity (a.u.)
GCATGAAGACATCAATTAATTAATTGCATGGTTACATGCACGGAGTCACCTAGTGCAG | 37200 fluorescence intensity (a.u.)
TTTAATAATTTGTTTATAAAAGAAACTAAAGGGCACTGCTCGGAGTCACCTAGTGCAG | 12200 fluorescence intensity (a.u.)
TCTTAATTTCTATCAATAATTTAATTTAGCATATAATAACCGGAGTCACCTAGTGCAG | 31300 fluorescence intensity (a.u.)
TAAACCTAATTAATCATCATTAGCAAATGTTTACTGTAGCCGGAGTCACCTAGTGCAG | 30400 fluorescence intensity (a.u.)
TAAGTAATTAATTAATCAATCAATTAATCAATTATTATCCCGGAGTCACCTAGTGCAG | 52600 fluorescence intensity (a.u.)
CGGATTGATCGACGGCGAAGAATGAAGCTCACCAGAATTTCGGAGTCACCTAGTGCAG | 5290 fluorescence intensity (a.u.)
GGTAAATTGCAATACTCCGGATGTTCAGAGACAATAAGAGCGGAGTCACCTAGTGCAG | 13900 fluorescence intensity (a.u.)
ATTTAACTGTATAAACAATTAATAACAAGAATTGTGTATACGGAGTCACCTAGTGCAG | 16100 fluorescence intensity (a.u.)

Sequence | binding signal
TAGCTAGATTGATAATGTACATATATGAATTTGTATGCGACGGAGTCACCTAGTGCAG | 55500 fluorescence intensity (a.u.)
TGAGCTGATTGATCGTCTGAAGGGTGTCTGATTGTCAAGTCGGAGTCACCTAGTGCAG | 52800 fluorescence intensity (a.u.)
CTCTCGCTCGCCATGATTGATCGAGCTCCACCTGCCAATTCGGAGTCACCTAGTGCAG | 12900 fluorescence intensity (a.u.)
AATATGATTGCTTTGTGGGTGTATGGTTCATTTTCAATGGCGGAGTCACCTAGTGCAG | 47700 fluorescence intensity (a.u.)
TCCTTTATTATCTGTAATTGTAAAATCTTCAGATGAACACCGGAGTCACCTAGTGCAG | 6210 fluorescence intensity (a.u.)
CCAAACAATTTCAGTTTCATCTAAATTGGAGTGGAGCTGGCGGAGTCACCTAGTGCAG | 11400 fluorescence intensity (a.u.)
CAGATGATTAGTAATGTTAATTATGAATAAACTTGCACGCCGGAGTCACCTAGTGCAG | 51800 fluorescence intensity (a.u.)
GAGGCCAATCAGGTTGATGATGAAGAGGATGATTTCAGCGCGGAGTCACCTAGTGCAG | 18200 fluorescence intensity (a.u.)
AGTATAATTAGCATACTATGATATCGATATACACGTTATGCGGAGTCACCTAGTGCAG | 31400 fluorescence intensity (a.u.)
GGCTATTTCGTCCCAATTACCAATGGGCTAATTTTGGATCCGGAGTCACCTAGTGCAG | 5000 fluorescence intensity (a.u.)
ATTTTGGTTTCTGTTATTGACAAAACAACTCACTCATTCCCGGAGTCACCTAGTGCAG | 3480 fluorescence intensity (a.u.)
ATTTAAATTTCCATCCTTAAATTTGAAGGTGATTTTGAGGCGGAGTCACCTAGTGCAG | 21500 fluorescence intensity (a.u.)
GTTGATGAGAGTGAAATTTGATTGACAAAGGATTGACTGGCGGAGTCACCTAGTGCAG | 64400 fluorescence intensity (a.u.)
TTAAAATTGATTTTAGGGGATTTTCATCTGAGCTTATGTTCGGAGTCACCTAGTGCAG | 55800 fluorescence intensity (a.u.)
ATAATAAATATATTTACATTTAGACCCTCGATGTGTCATCCGGAGTCACCTAGTGCAG | 3230 fluorescence intensity (a.u.)
CAACTTGATTAGTAGTAGTACTAGTTTGATTTTGTCCTGGCGGAGTCACCTAGTGCAG | 54200 fluorescence intensity (a.u.)
AGATAATTTAATTGTTAACCATGTATGGCTGTAAGGGTATCGGAGTCACCTAGTGCAG | 43900 fluorescence intensity (a.u.)
CGATTTCTTGTTTAATTACTAATCAATTTCATACATTCATCGGAGTCACCTAGTGCAG | 13400 fluorescence intensity (a.u.)
CCTGATTCTGATTGGCGCCAACGTACGTACTGTACATGCGCGGAGTCACCTAGTGCAG | 56900 fluorescence intensity (a.u.)
TTCTGTCAATTAGGTGGGTGACATGTGGATCCCACGATATCGGAGTCACCTAGTGCAG | 13200 fluorescence intensity (a.u.)
TTCGATTGATTGATAGTTGATTGTGTGTTTACAATTGAACCGGAGTCACCTAGTGCAG | 52600 fluorescence intensity (a.u.)
AATACAATTAATTACAGTTAATTAAATGATAGAAAGAGTTCGGAGTCACCTAGTGCAG | 55400 fluorescence intensity (a.u.)
TTACTTAATTACTATAGATAATTAGTTGATTAGTGTTACTCGGAGTCACCTAGTGCAG | 45000 fluorescence intensity (a.u.)
AGCCTAATTAATCTATAATTAGAGAATGTTTACTGTAGCACGGAGTCACCTAGTGCAG | 46200 fluorescence intensity (a.u.)
TATTAAACGAATTATCACAAAATTATAGATTTATCATGTTCGGAGTCACCTAGTGCAG | 3760 fluorescence intensity (a.u.)
TATATATATATAATTATGCATCCTGGTTAGCAATTAATGTCGGAGTCACCTAGTGCAG | 3400 fluorescence intensity (a.u.)
ATTAATTAAAGCTAATTAAACGATGTTGTTTATTAGGCTTCGGAGTCACCTAGTGCAG | 58700 fluorescence intensity (a.u.)
